Here are results for six molecules from PubChem BioAssay (NCATS).

Assay [1] has as its target Cytochrome P450 1A2 (Homo sapiens) (UniProt P05177). Kind of assay: p450-cyp1a2 (AID 410; calls by dose curve; further: potency means the concentration at half of the fitted maximal effect). The method in brief: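 Human CYP1A2 (20nM) demethylated Luciferin-ME at its Km (100uM) in 100mM KPO4. After 10 min compound preincubation, NADPH regeneration ran the reaction 60 min at room temperature. Luciferin was read by luminescence, normalized to 57 uM furafylline.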
Assay [2] can be described thus: NFAT Signaling Pathway (AID 444; active means well fitted curve in either direction with a large enough effect, not every such curve was filed as active;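 further: carbachol stimulus at about its EC50 of 1 µM final; on the % scale 0 is the no-effect control and ±100 the full control effect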). Conditions: Jurkat NFAT-bla M1, carbachol, beta-lactamase ratio, 5 h; at 7.69 µM (top of the series) unless noted. The method, boiled down: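 Read-out: CCF4 FRET ratio (460 nm/530 nm) after 1 h RT dye loading, used for %activity and AC50 from titration series. Cells: Jurkat NFAT-β-lactamase/M1 line, treated with compound plus 1 uM carbachol for 5 h, 37 °C.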

Assay [3] can be described thus: Stat Signaling Pathway (AID 446; active means well fitted curve in either direction with a large enough effect, not every such curve was filed as active;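 further: ME-180 cervical cancer cells given 40 pM IL-6 alongside compound; SIE-controlled beta-lactamase reporter measured as 460/530 nm FRET emission ratio; on the % scale 0 is the no-effect control and ±100 the full control effect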). Conditions: ME-180 SIE beta-lactamase reporter, IL-6 stimulated, 5 h; at 7.69 µM (top of the series) unless noted. The method, boiled down: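 Reporter line: ME-180 cervical carcinoma, SIE-beta-lactamase. Treatment: compound with 40 pM IL-6, 5 hrs, 37 C, in low-serum OPTI-MEM with 10 mM HEPES pH 7.3. Detection: 460/530 nm fluorescence.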

Assay [4] deals with Glucocorticoid receptor (Homo sapiens) (UniProt P04150). As to the kind of experiment: GR-GFP Redistribution (AID 450;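 active means compounds whose dose series gives a full or clear partial fitted curve of increased nuclear translocation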; further: potency means the concentration at half of the fitted maximal effect). Particulars: U2OS GR-GFP nuclear translocation, laser cytometry, 2 h.
Sequence of Glucocorticoid receptor (Homo sapiens) (P04150 whole entry, looked up): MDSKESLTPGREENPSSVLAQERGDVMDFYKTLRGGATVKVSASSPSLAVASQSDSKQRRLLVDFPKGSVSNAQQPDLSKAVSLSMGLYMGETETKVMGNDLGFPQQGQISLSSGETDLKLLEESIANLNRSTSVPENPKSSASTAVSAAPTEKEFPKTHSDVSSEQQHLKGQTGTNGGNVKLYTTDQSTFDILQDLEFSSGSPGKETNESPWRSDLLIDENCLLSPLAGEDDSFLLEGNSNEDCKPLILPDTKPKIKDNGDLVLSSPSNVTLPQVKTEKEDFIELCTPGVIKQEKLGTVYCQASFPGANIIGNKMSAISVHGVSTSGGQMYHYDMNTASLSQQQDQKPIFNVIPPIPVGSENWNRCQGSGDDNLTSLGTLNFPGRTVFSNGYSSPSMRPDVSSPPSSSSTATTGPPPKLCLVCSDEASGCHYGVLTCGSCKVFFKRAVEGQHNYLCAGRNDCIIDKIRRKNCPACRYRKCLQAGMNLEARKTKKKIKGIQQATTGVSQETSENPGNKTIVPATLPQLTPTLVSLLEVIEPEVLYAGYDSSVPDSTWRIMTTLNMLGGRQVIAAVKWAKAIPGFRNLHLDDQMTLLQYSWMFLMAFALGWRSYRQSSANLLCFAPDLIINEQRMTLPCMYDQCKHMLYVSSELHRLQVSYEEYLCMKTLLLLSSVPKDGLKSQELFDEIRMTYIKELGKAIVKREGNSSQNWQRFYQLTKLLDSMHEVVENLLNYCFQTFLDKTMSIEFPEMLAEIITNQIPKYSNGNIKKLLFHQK
Assay [5] shares this target. As to the kind of experiment: GR-EFC Redistribution (AID 451; calls by dose curve; further: potency means the concentration at half of the fitted maximal effect). Particulars: CHO-K1 GR-EFC translocation, beta-gal luminescence, 2 h. The method in brief:
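Translocation of GR-ED fusion to nuclear EA restores b-gal, read by luminescence after 1 h room-temperature detection. Engineered CHO-K1 biosensor cells, 1,000/well, exposed 2 h at 37 C to titrations up to 46 uM final.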

The target in assay [6] is Mitogen-activated protein kinase 10 (Mus musculus) (UniProt Q61831). Kind of assay: JNK3 AlphaScreen Assay (AID 530; active means well fitted curve in either direction with a large enough effect, not every such curve was filed as active;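 further: kinase came from lysate of stimulated human HepG2 cells; signal reports phosphorylation of biotinylated GST-cJun 1-79 at Ser73 with 10 µM ATP; on the % scale 0 is the no-effect control and ±100 the full control effect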). The method in brief: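 Room-temperature AlphaScreen kinase assay; pre-activated HepG2 lysate as JNK3 source, biotin-GST-cJun(1-79) substrate, 10 uM ATP, compound 15 min preincubation.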
In general terms: In Alpha technology, singlet oxygen from a donor bead excites a nearby acceptor bead.

Assay [7] has as its target 3',5'-cyclic-AMP phosphodiesterase 4B (Homo sapiens) (UniProt Q07343). As to the kind of experiment: qHTS Assay for Inhibitors of PDE-IV (AID 607; active means well fitted activation curve with a large enough effect in the main read-out, with a control signal flat, not every such curve was filed as active; further: % of control where 0% means no effect). The method in brief: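 Cell-based read-out of cAMP via a modified cyclic nucleotide-gated channel and membrane potential dye (535/590 nm) in HEK293 cells expressing PDE4 endogenously. Compounds tested up to 22.9 uM final; 100 uM RO 20-1724 reference.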
A general note: Quantitative high-throughput screening tests each substance at several concentrations.

The target of assay [8] is Cytochrome P450 3A4 (Homo sapiens) (UniProt P08684). Kind of assay: qHTS Assay for Inhibitors and Substrates of Cytochrome P450 3A4 (AID 884). Further: potency means the concentration at half of the fitted maximal effect; nearly all actives have a fitted effect of over 50% in size. The method in brief: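 20 nM human CYP3A4 with 25 uM Luciferin-PPXE (at KM) in 200 mM KPO4, preincubated 10 min with compound; NADPH regeneration started a 60 min RT reaction. Luciferin detected by luminescence, normalized to 57 uM ketoconazole as full inhibition.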
Sequence of Cytochrome P450 3A4 (Homo sapiens) (P08684 whole entry, looked up): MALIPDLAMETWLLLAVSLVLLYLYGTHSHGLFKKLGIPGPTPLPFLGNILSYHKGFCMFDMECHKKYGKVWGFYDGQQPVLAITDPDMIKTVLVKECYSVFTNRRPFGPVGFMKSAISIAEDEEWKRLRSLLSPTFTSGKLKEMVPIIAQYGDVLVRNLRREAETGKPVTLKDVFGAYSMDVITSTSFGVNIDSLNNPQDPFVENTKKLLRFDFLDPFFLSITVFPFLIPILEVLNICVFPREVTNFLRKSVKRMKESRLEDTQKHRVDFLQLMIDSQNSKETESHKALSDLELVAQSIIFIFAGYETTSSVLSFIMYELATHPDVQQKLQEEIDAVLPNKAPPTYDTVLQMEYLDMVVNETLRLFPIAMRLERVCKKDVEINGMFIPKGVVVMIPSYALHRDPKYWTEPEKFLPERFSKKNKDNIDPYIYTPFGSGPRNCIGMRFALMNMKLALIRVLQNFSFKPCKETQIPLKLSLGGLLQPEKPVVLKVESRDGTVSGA

The target is the same in assay [9]. Kind of assay: qHTS Assay for Activators of Cytochrome P450 3A4 (AID 885). Further: nearly all actives have a fitted effect of over 65% in size. The method, boiled down:
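Signal was normalized against complete inhibition by 57 uM ketoconazole. The reaction used 20nM CYP3A4 with 25uM Luciferin-PPXE, 10-min compound preincubation and a 60-min NADPH-supported step at RT.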

Assay [10] can be described thus: qHTS Assay for Lipid Storage Modulators (AID 1519; calls by dose curve). Conditions: Drosophila S3 cells, BODIPY lipid droplet/cell ratio, laser cytometry, cells loaded with oleic acid; for activity change, negative = inhibition: at 57.5 µM (top of the series). The method in brief: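 Cells seeded at 5,000 per well were treated with compounds over a concentration series and loaded with oleic acid (400 uM, as added). Lipid droplet fluorescence (488 nm excitation, 500-530 nm channel) was read by laser-scanning cytometry and normalized to 20 uM Triacsin C.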

For assay [11], the target named is Dual specificity protein kinase CLK4 (Homo sapiens) (UniProt Q9HAZ1). As to the kind of experiment: qHTS Assay for Inhibitors of CDC-like Kinase 4 (Kinase-Glo Assay) (AID 1770). Further: nearly all actives have a fitted effect of over 65% in size. Further: potency means the concentration at half of the fitted maximal effect. The method, boiled down: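 Substrate mix (RS peptide 100 uM, ATP 1 uM) dispensed, compound pinned in, then Clk4 added to 25 nM final. Incubated 4.5 h at RT; Kinase-Glo reagent added, luminescence read after 5 min.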
Sequence of Dual specificity protein kinase CLK4 (Homo sapiens) (Q9HAZ1 whole entry, looked up): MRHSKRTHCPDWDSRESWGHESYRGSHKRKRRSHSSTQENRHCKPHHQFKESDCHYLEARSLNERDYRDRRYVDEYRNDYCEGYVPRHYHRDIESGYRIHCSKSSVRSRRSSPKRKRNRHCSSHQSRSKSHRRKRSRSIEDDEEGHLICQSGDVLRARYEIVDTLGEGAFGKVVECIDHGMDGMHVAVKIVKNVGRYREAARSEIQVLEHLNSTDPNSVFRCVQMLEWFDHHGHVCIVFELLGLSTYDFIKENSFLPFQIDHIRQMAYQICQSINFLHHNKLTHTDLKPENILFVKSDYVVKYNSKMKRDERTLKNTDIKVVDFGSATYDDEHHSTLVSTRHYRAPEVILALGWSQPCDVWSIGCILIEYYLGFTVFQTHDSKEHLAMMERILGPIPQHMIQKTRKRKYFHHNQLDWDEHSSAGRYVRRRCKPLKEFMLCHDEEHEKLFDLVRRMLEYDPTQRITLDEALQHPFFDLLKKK

Assay [12] shares this target. As to the kind of experiment: qHTS Assay for Inhibitors of CDC-like Kinase 4 (ADP-Glo Assay) (AID 1771). Further: nearly all actives have a fitted effect of over 70% in size. Further: potency means the concentration at half of the fitted maximal effect. The method in brief:
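Clk4 (25 nM) was incubated 1 hr at room temperature with 100 uM RS repeat peptide and 1 uM ATP in buffer with 2 mM MgCl2, 0.5 mM EGTA, 2.5 mM DTT. ADP formed was quantified by ADP-Glo luminescence.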

Assay [13] has as its target Ubiquitin carboxyl-terminal hydrolase 1 (Homo sapiens) (UniProt O94782). As to the kind of experiment: Inhibitors of USP1/UAF1: Pilot qHTS (AID 504865).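 Further: rhodamine fluorescence freed from ubiquitin-rhodamine substrate followed over time; top concentration of the series differs between compounds; on the % scale 0 is the no-effect control and ±100 the full control effect; nearly all actives have a fitted effect of over 35% in size.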 The method, boiled down:
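In 50mM HEPES pH 7.8 containing 0.5mM EDTA, 1mM TCEP, 0.1 mg/ml BSA and 0.01% Tween-20, 1nM USP1/UAF1 is exposed to compound for 15 min, then Ub-Rho (150nM final) is added and fluorescence is read over time.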

For assay [14], the target named is Lysosomal acid glucosylceramidase (Homo sapiens) (UniProt P04062). As to the kind of experiment: Glucocerebrosidase-p2 (AID 348; in the data active means potency below about 10 µM; further: potency means the concentration at half of the fitted maximal effect). Particulars: purified GBA, blue fluorogenic substrate, 40 min. The method, boiled down:
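Compounds titrated from 0.6 nM upwards against 0.2 nM enzyme in pH 5.9 citric acid/KH2PO4, taurocholate, tween-20; blue fluorogenic substrate 80 uM, 40 min room temperature, stopped and read Ex 365/Em 440 for AC50.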

Assay [15] in a line: AP1 Signaling Pathway (AID 357; active means well fitted curve in either direction with a large enough effect, not every such curve was filed as active;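 further: ME-180 reporter cells stimulated with EGF at its EC50 level; on the % scale 0 is the no-effect control and ±100 the full control effect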). Particulars: ME-180 (cervical carcinoma) AP-1-bla reporter, EGF-induced, beta-lactamase ratio, 5 h; at 7.69 µM (top of the series) unless noted. The method, boiled down: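 AP-1-bla ME-180 cells, Opti-MEM + 0.5% dialyzed FBS, plated overnight 37 °C. Cpd titration + EC50 EGF, 5 h 37 °C. CCF4 2.5 h RT; ex 405, em 460/530 ratio → %activity, AC50.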
Assay [16] has as its target Dual specificity protein kinase CLK4 (Homo sapiens) (UniProt Q9HAZ1). As to the kind of experiment: qHTS Assay for Inhibitors of CDC-like Kinase 4 (ADP-FP Assay) (AID 1795).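 Further: recombinant human CLK4 phosphorylating RS repeat peptide at 1 µM ATP; on the % scale 0 is the no-effect control and ±100 the full control effect; nearly all actives have a fitted effect of over 60% in size.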 The method in brief:
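Clk4 6.25 nM; RS peptide 100 uM; ATP 1 uM; 25 mM Tris pH 7.5, 10 mM MgCl2; 1 h reaction. ADP detected via antibody/orange tracer FP displacement; TG003 positive control.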

Where [17] appears, read: measured here: cell count channel max response.
The mark [18] stands for this setting: measured here: lipid channel max response.

The structures appear in SMILES notation. Records with an inconclusive call do not appear. The source made the active and inactive calls. Unless noted, the call rests on the fitted dose curve; in most records, active means well fitted curve in the direction sought with a large enough effect; inconclusive means small, poorly fitted or top-dose-only effect, or another doubt; inactive means no such curve, though single readings can be large; an effect the other way counts as inactive or inconclusive.

Sequence of 3',5'-cyclic-AMP phosphodiesterase 4B (Homo sapiens) (Q07343 whole entry, looked up): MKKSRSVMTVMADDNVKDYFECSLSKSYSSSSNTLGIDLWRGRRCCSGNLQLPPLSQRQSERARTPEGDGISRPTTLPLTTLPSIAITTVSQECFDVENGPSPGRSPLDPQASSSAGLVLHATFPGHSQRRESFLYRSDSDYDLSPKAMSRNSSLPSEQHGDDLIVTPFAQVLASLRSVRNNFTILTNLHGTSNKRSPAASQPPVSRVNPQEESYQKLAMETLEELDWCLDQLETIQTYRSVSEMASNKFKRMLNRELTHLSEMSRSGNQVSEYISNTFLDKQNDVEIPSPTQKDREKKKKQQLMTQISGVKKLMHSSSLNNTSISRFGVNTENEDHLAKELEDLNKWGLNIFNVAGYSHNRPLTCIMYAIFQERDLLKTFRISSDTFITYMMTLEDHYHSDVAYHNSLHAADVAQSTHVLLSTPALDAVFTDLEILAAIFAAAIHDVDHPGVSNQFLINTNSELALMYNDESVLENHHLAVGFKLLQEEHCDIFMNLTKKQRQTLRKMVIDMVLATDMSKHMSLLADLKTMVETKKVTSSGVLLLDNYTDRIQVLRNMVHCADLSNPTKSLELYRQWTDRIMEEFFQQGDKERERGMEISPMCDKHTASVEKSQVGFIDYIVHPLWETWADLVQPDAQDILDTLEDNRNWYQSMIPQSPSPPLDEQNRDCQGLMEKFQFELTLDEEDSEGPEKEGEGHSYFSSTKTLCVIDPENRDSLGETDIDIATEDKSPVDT
Sequence of Lysosomal acid glucosylceramidase (Homo sapiens) (P04062 whole entry, looked up): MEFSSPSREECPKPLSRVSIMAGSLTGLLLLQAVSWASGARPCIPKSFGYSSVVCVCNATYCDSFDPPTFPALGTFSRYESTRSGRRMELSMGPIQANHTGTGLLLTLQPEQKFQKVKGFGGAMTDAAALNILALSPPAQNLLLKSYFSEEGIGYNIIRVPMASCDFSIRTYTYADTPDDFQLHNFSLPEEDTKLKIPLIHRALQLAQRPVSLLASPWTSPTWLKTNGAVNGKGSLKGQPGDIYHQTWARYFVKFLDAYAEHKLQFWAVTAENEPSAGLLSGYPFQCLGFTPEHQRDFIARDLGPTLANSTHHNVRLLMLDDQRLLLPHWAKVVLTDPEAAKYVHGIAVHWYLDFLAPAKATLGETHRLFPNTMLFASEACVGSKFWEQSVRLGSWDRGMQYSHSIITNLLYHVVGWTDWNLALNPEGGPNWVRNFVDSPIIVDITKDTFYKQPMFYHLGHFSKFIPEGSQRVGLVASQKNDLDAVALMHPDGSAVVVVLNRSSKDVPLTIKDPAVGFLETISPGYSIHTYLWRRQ
Sequence of Ubiquitin carboxyl-terminal hydrolase 1 (Homo sapiens) (O94782 whole entry, looked up): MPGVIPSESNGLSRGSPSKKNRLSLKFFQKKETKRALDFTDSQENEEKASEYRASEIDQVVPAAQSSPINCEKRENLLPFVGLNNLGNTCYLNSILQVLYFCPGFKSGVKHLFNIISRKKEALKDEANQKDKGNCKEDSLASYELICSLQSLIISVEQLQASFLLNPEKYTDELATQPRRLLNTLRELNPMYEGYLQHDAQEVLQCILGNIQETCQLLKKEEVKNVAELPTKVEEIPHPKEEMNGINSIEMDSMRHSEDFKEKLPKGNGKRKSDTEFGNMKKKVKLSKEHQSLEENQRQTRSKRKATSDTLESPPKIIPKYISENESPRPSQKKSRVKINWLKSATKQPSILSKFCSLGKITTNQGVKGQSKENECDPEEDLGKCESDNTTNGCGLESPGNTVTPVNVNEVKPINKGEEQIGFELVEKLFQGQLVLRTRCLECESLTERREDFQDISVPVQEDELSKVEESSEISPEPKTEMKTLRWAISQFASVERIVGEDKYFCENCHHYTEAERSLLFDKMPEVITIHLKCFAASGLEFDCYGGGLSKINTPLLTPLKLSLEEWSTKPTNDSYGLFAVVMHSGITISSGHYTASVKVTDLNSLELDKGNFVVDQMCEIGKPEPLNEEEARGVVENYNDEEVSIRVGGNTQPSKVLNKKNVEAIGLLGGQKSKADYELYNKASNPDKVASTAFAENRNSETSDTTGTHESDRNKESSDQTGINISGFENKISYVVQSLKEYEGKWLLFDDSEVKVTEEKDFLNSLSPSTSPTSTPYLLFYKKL
Sequence of Cytochrome P450 1A2 (Homo sapiens) (P05177 whole entry, looked up): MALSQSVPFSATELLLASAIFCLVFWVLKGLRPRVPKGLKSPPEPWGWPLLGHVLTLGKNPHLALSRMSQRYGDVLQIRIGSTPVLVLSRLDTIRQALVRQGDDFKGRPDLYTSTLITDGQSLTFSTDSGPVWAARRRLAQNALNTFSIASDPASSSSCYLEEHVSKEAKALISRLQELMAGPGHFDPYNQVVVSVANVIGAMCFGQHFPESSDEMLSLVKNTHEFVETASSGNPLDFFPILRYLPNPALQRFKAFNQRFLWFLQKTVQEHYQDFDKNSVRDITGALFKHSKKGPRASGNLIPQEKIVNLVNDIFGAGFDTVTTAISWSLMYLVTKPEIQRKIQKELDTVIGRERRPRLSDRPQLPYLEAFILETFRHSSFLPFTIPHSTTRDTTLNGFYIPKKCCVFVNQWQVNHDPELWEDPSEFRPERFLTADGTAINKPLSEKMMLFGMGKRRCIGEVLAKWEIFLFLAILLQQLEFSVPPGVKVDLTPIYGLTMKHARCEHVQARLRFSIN

As for `COc1ccccc1-c1ccc2ncnc(NCCN3CCOCC3)c2c1`, the Potency in [1] is 15.8 µM (active); in assay [4] it was > 46 µM (inactive); in assay [5], > 46 µM (inactive); in [8] it was 7.94 µM (active); in assay [11], 14.1 µM (active); in assay [12] it was 17.8 µM (active). The results for the activity change, negative = inhibition in assay [2] and in assay [10] were 5.89% (inactive) and -9.29% (inactive), respectively. In assay [3], the activity, negative = inhibition was -7.65% (inactive). The Potency result in assay [6], in assay [7], in assay [9] and in [13] was “inactive” each time. Further, the max response in [10] (setting [17]) is -4.88%; in assay [10] (setting [18]), -15.2%.

Regarding `COc1ccccc1-c1ccc2ncnc(NCc3cnc(C)cn3)c2c1`, the Potency in [14] was > 11.4 µM (inactive); in [1], 6.31 µM (active); in assay [4], > 46 µM (inactive); in assay [5], > 46 µM (inactive); in assay [11], 15.8 µM (active). For the same molecule, the activity change, negative = inhibition in assay [15] is -23.9% (inactive); in assay [2] it was 3.25% (inactive); in assay [10], 2.78% (inactive). Moreover, the activity, negative = inhibition in assay [3] was -25.2% (inactive). The Potency result in assay [6], in assay [7], in assay [9] and in [13] was “inactive” throughout. For the same molecule, the max response came to 13.2% in assay [10] (setting [17]) and 14% in assay [10] (setting [18]).

For `Cc1ccccc1-c1ccc2ncnc(N3CCN(C)CC3)c2c1`, the Potency is > 11.4 µM (inactive) in assay [14]; 3.16 µM (active) in [1]; > 46 µM (inactive) in assay [4]; > 46 µM (inactive) in assay [5]; 3.98 µM (active) in [8]; 31.6 µM (active) in assay [12]. Also, the activity change, negative = inhibition in assay [15] was 25.8% (inactive); in assay [2] it was -10.1% (inactive); in [10], -2.02% (inactive). In [3], the activity, negative = inhibition was -2.42% (inactive). In addition, the Potency entry in [6], in assay [9], in assay [16] and in assay [13] was “inactive” throughout. Also, the results for the max response in assay [10] (setting [17]) and in [10] (setting [18]) were 10.5% and -2.94%, respectively.

For `COc1ccc(CNc2ccnc(-c3ccccc3CN(C)C)n2)c(OC)c1`, the activity change, negative = inhibition in assay [15] was 5.22% (inactive); in assay [2], -25.3% (inactive); in assay [10], 3.1% (inactive). The Potency in assay [1] was 15.8 µM (active); in [4], > 46 µM (inactive); in [5], > 46 µM (inactive); in assay [8], 5.01 µM (active). In [3], the activity, negative = inhibition was 9.04% (inactive). For the same molecule, the Potency result in assay [6], in assay [9], in [11], in [12], in assay [16] and in assay [13] was “inactive” throughout. For the same molecule, the max response stood at 26.9% in [10] (setting [17]) and 28.6% in [10] (setting [18]).

For `O=c1c(-c2cccs2)nc2cnc(N3CCNCC3)nc2n1C1CC1`, the Potency in assay [14] is > 11.4 µM (inactive); in [1], 2 µM (active); in [4], > 9.22 µM (inactive); in assay [5] it was > 46 µM (inactive); in assay [8], 6.31 µM (active). Moreover, the activity change, negative = inhibition in [15] was 5.15% (inactive); in [2] it was 0.706% (inactive); in assay [10], 1.95% (inactive). For the same molecule, in assay [3], the activity, negative = inhibition is 14.5% (inactive). The Potency result in [6], in [7], in assay [9], in [11], in assay [16] and in assay [13] was “inactive” throughout. The figures for the max response in [10] (setting [17]) and in [10] (setting [18]) were 1.24% and -0.825%, respectively.

Turning to `COc1ccc(CNc2ncnc3ccc(-c4ccc(C(=O)N(C)C)cc4)cc23)c(OC)c1`, the Potency was > 11.4 µM (inactive) in [14], > 46 µM (inactive) in assay [4], > 46 µM (inactive) in assay [5] and 2.51 µM (active) in assay [8]. Further, the results for the activity change, negative = inhibition in assay [15], in assay [2] and in [10] were -13.6% (inactive), 28.3% (inactive) and 1.13% (inactive), respectively. The activity, negative = inhibition in assay [3] is -9.48% (inactive). Further, the Potency entry in assay [6], in assay [9], in assay [11], in [16] and in assay [13] was “inactive” each time. The max response came out at 11.2% in [10] (setting [17]) and 9.92% in assay [10] (setting [18]).
